Bioassay records from PubChem.
HIF-2a block: HIF-2a reporter inhibitors, primary screen, luminescence, 786-0 RCC cells. 786-0 RCC cells HIF-2a reporter, luciferase luminescence, overnight. inhibition, % at 18.8 µM. actives 0.72% (n = 360,000). AID 624352, 2012;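 active = inhibition of the luminescence signal of 40% or more relative to plate controls, in a single-dose primary screen at 18.75 µM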
KKLEB tox: cytotoxicity in KKLEB CF airway cells, primary screen, cytotoxicity control for CF NF-kB inhibitor project, cell-based, uHTS, fluorescence assay plates. KKLEB CF airway cells viability, ATPlite luminescence, overnight; stronger effect = lower value; cells stimulated with P. aeruginosa culture filtrate. activity change (cytotoxicity), % at 5 µM. actives 0.36% (n = 360,000);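 active = corrected activity change at or below -50% at 5 µM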
CF NFkB inh: inhibitors of PAF-induced NF-kB signaling, primary screen, cell-based, GFP fluorescence, uHTS | actives 0.86% (n = 360,000) | AID 588850, 2011 | KKLEB NF-kB-GFP reporter, GFP fluorescence overnight | inhibition, % at 5 µM;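 active = at least 50% inhibition at 5 µM, scaled per plate between neutral and stimulator controls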;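 also: PAF is a Pseudomonas aeruginosa culture filtrate used as stimulus; plate controls were PAF-stimulated DMSO wells for no effect and unstimulated DMSO wells for full effect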
Shn3 inh set2: reduction of Shn3 3'UTR firefly luciferase signal, primary screen, Schnurri-3 inhibitor project, cell-based, Clone20 osteoblasts, set 2 | Clone20 osteoblast Shn3 3'UTR firefly luciferase, 24 h | inhibition, % at 12.5 µM | actives 0.52% (n = 360,000);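 active = mean inhibition of at least 75% with every replicate also reaching 75%; inconclusive = mean inhibition at least 75% but some replicate below; inactive = mean inhibition below 75%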;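 also: 0% = median of neutral control wells and 100% = pilot-screen positive control compound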
MITF TRPM1 inh: inhibitors of MITF-dependent TRPM1 promoter reporter, primary screen, cell-based, SK-MEL-5, single point, luciferase. SK-MEL-5 TRPM1 promoter luciferase, 24 h. inhibition, % at 12.5 µM. actives 0.83% (n = 330,000). AID 488899, 2010;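 active = mean inhibition across replicates of 60% or more, whatever share of single replicates reaches that level; inconclusive = some that reach 60%, reason not given; inactive = mean inhibition across replicates below 60%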
Peg3 promoter: Peg3 promoter-driven luciferase inhibitors, primary screen, cell-based, HeLa, luciferase luminescence. HeLa PEG-Prom luciferase reporter, overnight. inhibition, % at 20 µM. actives 1.7% (n = 360,000). AID 588405, 2011;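 active = inhibition of at least 50% at 20 µM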
The depositor's hits bear a star; ? = inconclusive; / = no result shown. Compounds with a hit are over-represented: about 2.7% of the library has one in this group of screens.

SMILES	HIF-2a block	KKLEB tox	CF NFkB inh	Shn3 inh set2	MITF TRPM1 inh	Peg3 promoter
CCCCn1nnnc1C(c1cc2ccccc2o1)N1CCN(c2ncccc2C#N)CC1 (stereo unspecified)	2	/	/	/	/	/
COc1ccc(N2CCN(c3cc(C(=O)Nc4cc(OC)c(OC)c(OC)c4)ncn3)CC2)cc1OC	-7	15	-35	9	/	18
C/C(Cl)=C\Cn1c(NCCc2ccccc2)nc2c1c(=O)n(C)c(=O)n2C	-3	21	8	88*	7	2
O=C(c1cc2nc(-c3ccccc3)cc(-c3ccccc3)n2n1)N1CCN(C(=O)c2ccco2)CC1	24	-1	8	30	7	50*
O=C(Cc1ccc(Cl)cc1Cl)Nc1ccncc1Cl	-4	12	-14	88*	6	4
O=C1CCC(=O)N1CN(C(=O)c1ccco1)c1ccc(Cl)c(Cl)c1	23	-1	-1	16	14	5
CC(=O)Nc1cccc(NC(=O)CSc2ncc(C(=O)Nc3ccccc3)c(=O)n2C)c1	1	3	26	10	67*	105*
CCc1ccc(/C=C/C(=O)c2ccc(S(=O)(=O)N(C)C)cc2)cc1	13	-12	15	26	4	54*
COc1ccccc1C1c2ccc3ccccc3c2Oc2ncn(CCN(C)C)c(=N)c21 (stereo unspecified)	-2	-14	24	-4	69*	103*
CC(=O)C1(C)CCC2C3C=C(C)C4=CC(=O)CCC4(C)C3CCC21C (stereo unspecified)	8	16	-1	87*	3	3
CC1(C)CC(N=Cc2c(O)n(Cc3ccc4c(c3)OCO4)c(=O)c3ccccc23)CC(C)(C)N1	5	-9	5	-3	11	82*
CCn1cc(/C=C/c2cc[n+](C)cc2)c2ccccc21	12	-5	-67	-12	35	45
N#Cc1ccsc1NC(=O)c1cccc([N+](=O)[O-])c1	-15	-6	16	19	-8	-38
COC1=CC(=O)C=C(OC)C1=O	6	-9	24	97*	54	102*
CSc1ccc(Cn2c(C)c(C(=O)NCc3ccc(F)cc3)sc2=O)cc1	11	9	-27	18	/	16
CCCCCc1cc(=O)oc2c(C(CCN3CCCCC3)c3ccc(OC)cc3)c(OC)cc(OC)c12 (stereo unspecified)	-1	-56*	53*	31	92*	102*
O=C1NN=C2CCCCCCC12 (stereo unspecified)	-4	-19	29	-10	/	-11
CCC(C)Nc1nc(N)c([N+](=O)[O-])c(Nc2ccccc2OC)n1 (stereo unspecified)	12	-9	36	0	0	60*
CCCN(CCC)CCNC(=O)c1cc2c(-c3ccc(Cl)cc3)nn(C)c2s1	36	-14	-2	25	4	76*
COc1ccc(Oc2ccc(/C=N/NC(=O)c3cccnc3)cc2[N+](=O)[O-])cc1	0	-2	-14	5	9	-15
COCCn1c(SCC(=O)/C=C2\N(C)c3ccccc3C2(C)C)nnc1-c1ccncc1	15	-7	3	89*	6	14
COc1ccccc1-c1cnc(C(O)c2ccc(C)cc2)[nH]1 (stereo unspecified)	-148	3	-6	-13	/	-109
CC(C)(C)NC(=O)C1C(c2ccc(C(F)(F)F)cc2)=Nc2ccccc2N1C(=O)c1cccc2ccccc12 (stereo unspecified)	28	/	/	/	/	/
CCOc1cc(/C=N/NC(=O)Cc2ccc(C(F)(F)F)cc2[N+](=O)[O-])c(Br)cc1OC	7	-15	-6	23	6	35
COc1ccc(Cl)cc1N1CCN(CCNC(=O)Nc2ccccc2C)CC1	29	-13	-2	8	0	51*
SMILES	HIF-2a block	KKLEB tox	CF NFkB inh	Shn3 inh set2	MITF TRPM1 inh	Peg3 promoter
CC1=CC(C)(C)N2C(=O)C(=O)c3cc(OC(=O)c4ccco4)cc1c32	22	-15	64*	17	-2	0
N#CC(C#N)=C1C=CC=CN1/C(=C\c1ccccc1)C(=O)c1cccs1	-38	-26	13	-53	47	12
CCN1CCN(c2c(Cl)cccc2NC(=O)c2ccc([N+](=O)[O-])o2)CC1	-2	-12	50	13	102*	52*
CN1OC[C@@H]2CN3C(=O)N(c4ccccc4)c4ccccc4[C@@H]3C[C@@H]21	2	-8	-2	5	/	6
O=C(NNC(=S)Nc1ccccc1Cl)c1ccccc1Br	-143	10	-15	-128	-59	-313
Cc1cccc2c1c1ccc3c(c1n2C)C(=O)C=CC3=O	6	-1	0	51	94*	93*
C[C@H](O)C(=O)C1=Nc2c(nc(N)[nH]c2=O)NC1	4	-95*	12	-4	2	2
COc1cc(OC)c2c(-c3cccc(-c4ccc(CO)cc4)c3)cc(=O)oc2c1	19	-15	57*	10	77*	16
CCOc1ccc(-n2c(C)cc(C(=O)CCl)c2C)cc1	20	-27	41	77	69*	111*
COc1ccc(-c2ccc3[nH]c4c(c3c2)CCN2C(=O)[C@@H]([C@H](C)O)[C@@H](N(C)C(=O)Nc3ccc(F)cc3)C[C@@H]42)cc1	-54	-18	36	21	/	95*
O=c1[nH]c(C2CCN(S(=O)(=O)c3cccc(C(F)(F)F)c3)CC2)nc2c1nnn2Cc1cccc(F)c1	22	-13	15	4	8	51*
CC(Nc1ncnc2sccc12)c1ccccc1 (stereo unspecified)	15	2	-4	87*	23	14
Cc1c(CN2CCC(C(=O)Nc3cccc(-c4cccc(Cl)c4)c3)CC2)cnn1C	16	-14	13	-24	-4	69*
CC(C)C(=O)Nc1ccc(C(=O)N/N=C/c2cc(Br)cc(Br)c2O)cc1	13	-4	13	81	17	58*
